From PubChem BioAssay (NCI)
About 83,000 compounds went through this panel and 20% of them were active in at least one assay; those are over-represented in the sample as a whole.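 96-well plates, one dose, 48 hours. Percent growth reported; active if below 10.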 Active and inactive are the calls of the source.

What was measured:
Assay in all cases: NCI-60 one-dose screen, 48 h (100 = growth as untreated, 0 = no growth, -100 = all killed)
Settings in all cases: 10 µM unless noted
EKVX NSCLC = test system: EKVX NSCLC
SN12C renal = test system: SN12C renal
UO-31 renal = test system: UO-31 renal
TK-10 renal = test system: TK-10 renal
ACHN renal = test system: ACHN renal
CAKI-1 renal = test system: CAKI-1 renal
A498 renal = test system: A498 renal
CCRF-CEM leukemia = test system: CCRF-CEM leukemia
MOLT-4 leukemia = test system: MOLT-4 leukemia
RPMI-8226 leukemia = test system: RPMI-8226 leukemia
OVCAR-8 ovarian = test system: OVCAR-8 ovarian
OVCAR-5 ovarian = test system: OVCAR-5 ovarian
OVCAR-4 ovarian = test system: OVCAR-4 ovarian
SK-OV-3 ovarian = test system: SK-OV-3 ovarian
IGROV1 ovarian = test system: IGROV1 ovarian
OVCAR-3 ovarian = test system: OVCAR-3 ovarian
HS 578T breast = test system: HS 578T breast
NCI/ADR-RES ovarian = test system: NCI/ADR-RES ovarian
SK-MEL-2 melanoma = test system: SK-MEL-2 melanoma
SR leukemia = test system: SR leukemia

Measured: growth

O=C(Nc1nn2c(-c3cc(C(F)(F)F)cc(C(F)(F)F)c3)nnc2s1)C1CCCC1
active: UO-31 renal 8.94% | TK-10 renal -30.4% | ACHN renal 8.22% | CAKI-1 renal 7.75% | A498 renal -21.8% | MOLT-4 leukemia -10.2% | SK-OV-3 ovarian 5.54% | NCI/ADR-RES ovarian 2.45%
inactive: EKVX NSCLC 21.7% | SN12C renal 11.6% | CCRF-CEM leukemia 13.8% | RPMI-8226 leukemia 20.5% | OVCAR-8 ovarian 12% | OVCAR-5 ovarian 18.6% | OVCAR-4 ovarian 18.8% | IGROV1 ovarian 40% | OVCAR-3 ovarian 22.9% | HS 578T breast 21.6%

CCCCCCCSc1ncnc2[nH]ncc12
inactive: SK-MEL-2 melanoma 72.7% | SN12C renal 86.1% | UO-31 renal 60.6% | TK-10 renal 81.1% | ACHN renal 88.7% | A498 renal 88.7% | CCRF-CEM leukemia 76% | MOLT-4 leukemia 75.4% | SR leukemia 79.3% | OVCAR-8 ovarian 86.9% | OVCAR-5 ovarian 92% | OVCAR-4 ovarian 96.7% | SK-OV-3 ovarian 101% | IGROV1 ovarian 81.7% | OVCAR-3 ovarian 79.9% | NCI/ADR-RES ovarian 84.6%

O=C1NC(=O)/C(=C\c2ccco2)S1
inactive: SK-MEL-2 melanoma 105% | SN12C renal 95.8% | UO-31 renal 67.5% | TK-10 renal 102% | ACHN renal 100% | A498 renal 75.8% | CCRF-CEM leukemia 95.9% | SR leukemia 113% | OVCAR-8 ovarian 105% | OVCAR-5 ovarian 95.9% | OVCAR-4 ovarian 121% | SK-OV-3 ovarian 97.1% | IGROV1 ovarian 114% | OVCAR-3 ovarian 106% | NCI/ADR-RES ovarian 103%

CCCCCCCCCCCCCCCCNC(=O)Nc1ccc2ccccc2c1
inactive: SK-MEL-2 melanoma 118% | SN12C renal 89.7% | UO-31 renal 104% | TK-10 renal 110% | CAKI-1 renal 107% | A498 renal 104% | MOLT-4 leukemia 105% | SR leukemia 95.6% | RPMI-8226 leukemia 102% | OVCAR-8 ovarian 104% | OVCAR-5 ovarian 111% | OVCAR-4 ovarian 113% | SK-OV-3 ovarian 101% | IGROV1 ovarian 101% | OVCAR-3 ovarian 116% | HS 578T breast 107% | NCI/ADR-RES ovarian 110%

Cc1ccc(C2=NNC(c3sc(Cl)nc3Cl)C2)cc1 (stereo unspecified)
active: MOLT-4 leukemia 8.29% | SR leukemia 3.24%
inactive: SK-MEL-2 melanoma 89.3% | SN12C renal 40.8% | UO-31 renal 78.3% | TK-10 renal 133% | CAKI-1 renal 96.6% | A498 renal 97.2% | CCRF-CEM leukemia 18% | RPMI-8226 leukemia 97.9% | OVCAR-8 ovarian 100% | OVCAR-5 ovarian 116% | OVCAR-4 ovarian 84.7% | SK-OV-3 ovarian 88.4% | IGROV1 ovarian 80.6% | OVCAR-3 ovarian 101% | HS 578T breast 116% | NCI/ADR-RES ovarian 94.5%

COc1cccc(C=Nc2cc(C(C)C)c(O)cc2C)c1O
inactive: SK-MEL-2 melanoma 102% | SN12C renal 95% | TK-10 renal 99.8% | ACHN renal 100% | A498 renal 75.7% | CCRF-CEM leukemia 35% | MOLT-4 leukemia 98.2% | SR leukemia 113% | OVCAR-8 ovarian 98.8% | OVCAR-5 ovarian 101% | OVCAR-4 ovarian 101% | SK-OV-3 ovarian 89.2% | IGROV1 ovarian 111% | OVCAR-3 ovarian 100% | NCI/ADR-RES ovarian 104%

O=C(N/N=C/c1cccc(O)c1O)c1ccccc1
inactive: SK-MEL-2 melanoma 54.5% | SN12C renal 21.3% | TK-10 renal 18.6% | ACHN renal 11.5% | A498 renal 81.1% | SR leukemia 18.2% | RPMI-8226 leukemia 32.1% | OVCAR-5 ovarian 30.1% | SK-OV-3 ovarian 41.2% | OVCAR-3 ovarian 16.2% | HS 578T breast 66.1% | NCI/ADR-RES ovarian 11%
active: UO-31 renal 4.38% | CAKI-1 renal -20.5% | OVCAR-8 ovarian 4.99% | OVCAR-4 ovarian 4.38% | IGROV1 ovarian 6.87%

CC1CC=CCC1C1OCC(C)(C)CO1 (stereo unspecified)
inactive: SK-MEL-2 melanoma 124% | SN12C renal 103% | TK-10 renal 111% | ACHN renal 106% | CAKI-1 renal 106% | A498 renal 103% | MOLT-4 leukemia 102% | SR leukemia 96.4% | RPMI-8226 leukemia 97.2% | OVCAR-8 ovarian 98.6% | OVCAR-5 ovarian 104% | OVCAR-4 ovarian 108% | SK-OV-3 ovarian 110% | IGROV1 ovarian 101% | OVCAR-3 ovarian 109% | NCI/ADR-RES ovarian 108%

COc1cc(-c2n[nH]nc2-c2ccccn2)cc(OC)c1OC
inactive: EKVX NSCLC 94.6% | SN12C renal 89.7% | UO-31 renal 87.7% | TK-10 renal 151% | ACHN renal 94.8% | CAKI-1 renal 124% | A498 renal 118% | CCRF-CEM leukemia 97.7% | MOLT-4 leukemia 96.6% | RPMI-8226 leukemia 85.1% | OVCAR-5 ovarian 100% | OVCAR-4 ovarian 88.2% | SK-OV-3 ovarian 98.5% | IGROV1 ovarian 78.2% | OVCAR-3 ovarian 102% | HS 578T breast 98% | NCI/ADR-RES ovarian 77.9%

O=C(CN1CCN(c2ccc(Cl)cc2)CC1)N1CCN(c2nnc(-c3ccccc3)c(-c3ccccc3)n2)CC1
active: RPMI-8226 leukemia -23.4%
inactive: EKVX NSCLC 29.9% | SN12C renal 49.5% | UO-31 renal 14.6% | TK-10 renal 68.8% | ACHN renal 39.3% | CAKI-1 renal 92.6% | A498 renal 45.4% | CCRF-CEM leukemia 20.4% | OVCAR-5 ovarian 86.4% | OVCAR-4 ovarian 30.6% | SK-OV-3 ovarian 85% | OVCAR-3 ovarian 40.9% | NCI/ADR-RES ovarian 39.2%

CCCCCCCCCCCCC1CCCC(C)C1 (stereo unspecified)
inactive: SK-MEL-2 melanoma 94.9% | SN12C renal 106% | UO-31 renal 87.9% | TK-10 renal 94.2% | ACHN renal 95.5% | CAKI-1 renal 88.2% | A498 renal 98.5% | RPMI-8226 leukemia 99% | OVCAR-8 ovarian 102% | OVCAR-5 ovarian 105% | SK-OV-3 ovarian 99.7% | IGROV1 ovarian 91.6% | OVCAR-3 ovarian 108% | HS 578T breast 93.3% | NCI/ADR-RES ovarian 95.3%

O=C(/C=C/c1cccc(O)c1)c1cccc(-n2cc(-c3ccccc3)[nH]c2=O)c1
active: SN12C renal -12.9% | UO-31 renal -73.5% | ACHN renal -75.8% | CAKI-1 renal 8.38% | CCRF-CEM leukemia -3.86% | MOLT-4 leukemia -7.37% | RPMI-8226 leukemia -45.4% | OVCAR-8 ovarian 9.12% | OVCAR-5 ovarian -9.18% | IGROV1 ovarian -30.5% | OVCAR-3 ovarian -28% | NCI/ADR-RES ovarian 3.96%
inactive: EKVX NSCLC 66.8% | TK-10 renal 12.4% | A498 renal 90.6% | OVCAR-4 ovarian 20.2% | SK-OV-3 ovarian 106% | HS 578T breast 46%

C1=C(Cc2ccccc2)n2cnc3ncnc(c32)S1
inactive: SK-MEL-2 melanoma 75% | SN12C renal 86.4% | UO-31 renal 48.3% | TK-10 renal 28.6% | CAKI-1 renal 39.6% | A498 renal 99.6% | CCRF-CEM leukemia 58.9% | MOLT-4 leukemia 31.2% | SR leukemia 36.8% | RPMI-8226 leukemia 28% | OVCAR-8 ovarian 73.5% | OVCAR-5 ovarian 70.5% | OVCAR-4 ovarian 40.1% | SK-OV-3 ovarian 19.7% | IGROV1 ovarian 86.8% | OVCAR-3 ovarian 15.8% | HS 578T breast 75.3% | NCI/ADR-RES ovarian 56.7%

CCOC(=O)C(C(=O)OCC)C1CCCCC1
inactive: SK-MEL-2 melanoma 110% | SN12C renal 106% | UO-31 renal 91.8% | TK-10 renal 101% | ACHN renal 102% | A498 renal 107% | MOLT-4 leukemia 102% | SR leukemia 97.3% | RPMI-8226 leukemia 101% | OVCAR-8 ovarian 102% | OVCAR-5 ovarian 105% | OVCAR-4 ovarian 102% | SK-OV-3 ovarian 108% | IGROV1 ovarian 93.2% | OVCAR-3 ovarian 110% | HS 578T breast 109% | NCI/ADR-RES ovarian 109%

CSc1nc(-c2ccc(O)cc2O)c2c(=O)[nH]c(Nc3ccc(S(=O)(=O)Nc4nc(C)cc(C)n4)cc3)nc2n1
inactive: SK-MEL-2 melanoma 81.2% | SN12C renal 107% | TK-10 renal 123% | ACHN renal 93.3% | CAKI-1 renal 1120% | A498 renal 113% | CCRF-CEM leukemia 103% | MOLT-4 leukemia 104% | SR leukemia 63.3% | RPMI-8226 leukemia 99.2% | OVCAR-8 ovarian 107% | OVCAR-5 ovarian 90% | OVCAR-4 ovarian 108% | SK-OV-3 ovarian 105% | OVCAR-3 ovarian 98.1% | HS 578T breast 119% | NCI/ADR-RES ovarian 97.5%

O=Cc1ncc(-c2ccc(C(F)(F)F)cc2)c(NC2CCCCCC2)n1
active: SK-MEL-2 melanoma -79.8% [100 µM] | SN12C renal -87.4% [100 µM] | UO-31 renal -90.8% [100 µM] | TK-10 renal -94.9% [100 µM] | ACHN renal -99.5% [100 µM] | A498 renal -73.1% [100 µM] | MOLT-4 leukemia -60% [100 µM] | SR leukemia -29.1% [100 µM] | RPMI-8226 leukemia -35.1% [100 µM] | OVCAR-8 ovarian -68.2% [100 µM] | OVCAR-5 ovarian -91.8% [100 µM] | OVCAR-4 ovarian -73.8% [100 µM] | SK-OV-3 ovarian -13.7% [100 µM] | IGROV1 ovarian -68.3% [100 µM] | OVCAR-3 ovarian -94.5% [100 µM] | HS 578T breast -39.1% [100 µM] | NCI/ADR-RES ovarian -69.8% [100 µM]

O=C1c2cccc3c([N+](=O)[O-])ccc(c23)C(=O)N1CCCCl
inactive: HS 578T breast 23.3% [100 µM]
active: SK-MEL-2 melanoma -94.9% [100 µM] | SN12C renal -93.1% [100 µM] | UO-31 renal -86.6% [100 µM] | TK-10 renal -50.2% [100 µM] | CAKI-1 renal -91.4% [100 µM] | A498 renal -92.4% [100 µM] | MOLT-4 leukemia -11.3% [100 µM] | SR leukemia -6.13% [100 µM] | OVCAR-8 ovarian -64.2% [100 µM] | OVCAR-5 ovarian -92.5% [100 µM] | OVCAR-4 ovarian -97% [100 µM] | SK-OV-3 ovarian -99.6% [100 µM] | IGROV1 ovarian -57.7% [100 µM] | OVCAR-3 ovarian -87.1% [100 µM] | NCI/ADR-RES ovarian -37.9% [100 µM]
